Source: PubChem BioAssay (NCATS)
Inconclusive results are not listed. Calls of active or inactive are those of the source. The call rests on the fitted dose curve; in most records, active means well fitted cell-killing curve with a large enough effect; inconclusive means small, poorly fitted or top-dose-only effect, or effect the other way; inactive means no such curve, though single readings can be large or run the other way.

Assay: Quantitative High-Throughput drug screen in 47 multiple myeloma cell lines against the NCATS MIPE library collection: LP1_DSMZ cell viability assay (AID 1918982); further: nearly all actives have a fitted effect of over 35% in size
Settings: LP1 myeloma viability, CellTiter-Glo ATP luminescence, 48 h; series mostly up to 45.8 µM; viability (% of control): at the top concentration
How it was run: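 500 cells/well; MIPE 4.0 drugs pin-transferred; 48 h, 37C, 5% CO2. CellTiter-Glo, 5 min RT, luminescence. Controls: DMSO 100%, media 0%.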
Potency means the concentration at half of the fitted maximal effect.

SMILES	viability (% of control)	Potency
CC1C(=O)OC2C(O)C34C5CC(C(C)(C)C)C36C(OC(=O)C6O)OC4(C(=O)O5)C12O (configuration not stated)	111% (inactive)	
C[C@@H](NC(=O)c1ncnc(N)c1Cl)c1ncc(C(=O)Nc2cc(C(F)(F)F)c(Cl)cn2)s1		4.69 µM (active)
C[C@@H](O)[C@H]1C(=O)N2C(C(=O)OCOC(=O)C(C)(C)C)=C(SC3CN(C4=NCCS4)C3)[C@H](C)[C@H]12	108% (inactive)	
CN(C)CC[C@H](CSc1ccccc1)Nc1ccc(S(=O)(=O)NC(=O)c2ccc(N3CCN(Cc4ccccc4-c4ccc(Cl)cc4)CC3)cc2)cc1[N+](=O)[O-]		23.5 µM (active)
C[C@@H]1C[C@H]2[C@@H]3CCC4=CC(=O)C=C[C@]4(C)[C@@]3(F)[C@@H](O)C[C@]2(C)[C@@]1(O)C(=O)CO		0.0083 µM (active)
O=c1[nH]c(=O)n([C@H]2C[C@@H](O)[C@@H](CO)O2)cc1I	91.9% (inactive)	
CON(C)C(=O)N1N=C(c2cc(F)ccc2F)S[C@]1(CCCN)c1ccccc1	22.5% (inactive)	
C[C@]12C=CC(=O)C=C1CC[C@@H]1[C@@H]2[C@@H](O)C[C@@]2(C)[C@@H]1CC[C@]2(O)C(=O)CO		0.0469 µM (active)
CN1CCN2c3ncccc3Cc3ccccc3C2C1 (configuration not stated)	103% (inactive)	
N#CC(c1ccnc(NCCc2cccnc2)n1)c1nc2ccccc2s1 (configuration not stated)		18.7 µM (active)
CN1[C@H]2CC[C@H]1CC(OC(=O)c1c[nH]c3ccccc13)C2 (some centres not stated)	91.4% (inactive)	
Cc1cnc(-c2cc(N3CCN(C(=O)CCS(C)(=O)=O)CC3)ncc2Cl)c(C)c1	123% (inactive)	
CN[C@@H]1[C@@H](O)[C@@H](O[C@@H]2[C@@H](O)[C@H](O[C@H]3O[C@H](CN)[C@@H](O)[C@H](O)[C@@H]3O)[C@@H](N)C[C@@H]2NC(=O)[C@@H](O)CN)OC[C@]1(C)O	83.5% (inactive)	
CN1CCN(c2ncc(-c3cc(Cl)cc(Cl)c3Cl)c(N)n2)CC1	88.7% (inactive)	
NC(=O)c1ccc(N(C(N)=O)c2c(F)cccc2F)nc1-c1ccc(F)cc1F	92.2% (inactive)	
CCC[C@H](Nc1nc(-c2ccc(NC(=O)NCC)c(OC)c2)ncc1C)c1cccnc1		0.0187 µM (active)
NS(=O)(=O)c1cc(Cl)c(Cl)c(S(N)(=O)=O)c1	95.6% (inactive)	
CCN(CC)CCCCNc1nc2cc(Cl)c(Cl)cc2nc1-c1ccc(-c2cccs2)s1		8.33 µM (active)
CO[C@H]1/C=C\O[C@@]2(C)Oc3c(C)c(O)c4c(O)c(c(C=NN5CCN(C6CCCC6)CC5)c(O)c4c3C2=O)NC(=O)C(C)=CC=C[C@H](C)[C@H](O)[C@@H](C)[C@@H](O)[C@@H](C)[C@H](OC(C)=O)[C@H]1C		1.87 µM (active)

SMILES	viability (% of control)	Potency
CC(=O)NCCC(=O)N[C@@H](CCC(N)=O)C(=O)N[C@@H](CO)C(=O)N[C@@H](CCC(N)=O)C(=O)N[C@@H](CCC(N)=O)C(=O)N[C@H](C(=O)N[C@@H](Cc1ccccc1)C(=O)N[C@]1(C)CCCCCCC=CCCC[C@@](C)(C(=O)N[C@@H](CCC(N)=O)C(=O)N[C@@H](CC(N)=O)C(N)=O)NC(=O)[C@H](CC(C)C)NC(=O)[C@H](CC(C)C)NC(=O)[C@@H](CCCNC(=N)N)NC(=O)[C@H](Cc2c[nH]c3ccccc23)NC(=O)[C@H](CC(C)C)NC(=O)[C@H](CC(N)=O)NC1=O)[C@H](C)O		20.9 µM (active)
CC1(C)[C@H]2CC[C@]3(C)[C@@H](C(=O)C=C4[C@@H]5C[C@@](C)(C(=O)O)CC[C@]5(C)CC[C@]43C)[C@@]2(C)CC[C@@H]1O	99.8% (inactive)	
CC[C@H](NC(=O)[C@H](C)NC)C(=O)N1C[C@@H](O)C[C@H]1Cc1c(-c2[nH]c3cc(F)ccc3c2C[C@H]2C[C@H](O)CN2C(=O)[C@H](CC)NC(=O)[C@H](C)NC)[nH]c2cc(F)ccc12		20.9 µM (active)
COc1cc(C=CC(=O)O)ccc1O	113% (inactive)	
Cc1ccccc1-n1c(Cn2nc(-c3cccc(O)c3)c3c(N)ncnc32)nc2cccc(C)c2c1=O		11.8 µM (active)
Cc1ccc2c(=O)c3cccc(CC(=O)O)c3oc2c1C	107% (inactive)	
O=C(NCCCCN1CCOCC1)c1cc2ccccc2o1	112% (inactive)	
Cc1[nH]c(C=C2C(=O)Nc3ccc(S(=O)(=O)N(C)c4cccc(Cl)c4)cc32)c(C)c1C(=O)N1CCN(C)CC1		18.7 µM (active)
N[C@@H](CC(=O)N1CCn2c(nnc2C(F)(F)F)C1)Cc1cc(F)c(F)cc1F	115% (inactive)	
O=C(Nc1ccc(OC(F)(F)F)cc1)c1sccc1NCc1ccnc2ccccc12		20.9 µM (active)
COc1ccnc(CS(=O)c2nc3ccc(OC(F)F)cc3[nH]2)c1OC (configuration not stated)	102% (inactive)	
CN1c2ccccc2C(=O)N2CCc3c([nH]c4ccccc34)C21 (configuration not stated)	81.9% (inactive)	
COc1cccc(OC)c1-c1cc(C(=O)NC2(C(=O)O)C3CC4CC(C3)CC2C4)nn1-c1ccnc2cc(Cl)ccc12 (configuration not stated)	86.4% (inactive)	
O=C(NC[C@H](O)CO)c1ccncc1Nc1ccc(I)cc1F	77.5% (inactive)	
CCOC(=O)N1CCN([N+]([O-])=NOc2cc(ON=[N+]([O-])N3CCN(C(=O)OCC)CC3)c([N+](=O)[O-])cc2[N+](=O)[O-])CC1		33.2 µM (active)
COc1ccc(Cn2ccc3ccc(C(=O)NO)cc32)cc1		16.6 µM (active)
O=C(CO)N1CCC(c2[nH]nc(-c3ccc(Cl)cc3)c2-c2ccncn2)CC1	89.7% (inactive)	
CC1(COc2ccc3c(c2)ncn3-c2ccc3cccc(N4CCC(N)CC4)c3n2)COC1		1.18 µM (active)
